# The campaign covered roughly 140,000 compounds. About 1,400 (1%) were called active. No stated cut-off is given here; in the data, active means inhibition above about 17%; inactive means the rest. For the sample, actives were picked, then their nearest neighbours and some compounds at random.
# Molecular target: Neuropeptide Y receptor type 2 (Homo sapiens) (UniProt P49146)
# Assay: NPY-Y2 receptor antagonists, primary screen, cell-based (AID 793);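 further: 0% = vehicle with agonist challenge and 100% = reference antagonist with challenge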
# Conditions: NPY-Y2 expressing cells, antagonist mode; at 2.7 µM; active compounds read high
# Chain of Neuropeptide Y receptor type 2 (Homo sapiens) (P49146 whole entry, looked up): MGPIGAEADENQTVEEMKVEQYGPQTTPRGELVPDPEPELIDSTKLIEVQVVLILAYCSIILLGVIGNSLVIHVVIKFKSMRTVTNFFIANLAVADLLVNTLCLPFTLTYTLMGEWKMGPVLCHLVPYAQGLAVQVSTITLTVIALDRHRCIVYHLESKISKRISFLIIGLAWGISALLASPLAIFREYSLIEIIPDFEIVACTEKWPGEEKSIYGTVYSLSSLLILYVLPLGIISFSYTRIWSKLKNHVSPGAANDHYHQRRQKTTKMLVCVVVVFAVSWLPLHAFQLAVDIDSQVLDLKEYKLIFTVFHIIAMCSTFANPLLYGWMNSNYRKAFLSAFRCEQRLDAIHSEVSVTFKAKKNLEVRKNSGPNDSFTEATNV
row,SMILES,inhibition
1,COC(=O)Nc1sc2nc(C)cc(C)c2c1-n1cccc1,2.27% (inactive)
2,O=C(Nc1nnc(CCc2ccccc2)s1)C1CCCO1 (stereo not drawn),3.28% (inactive)
3,Cc1ccc(CN2CCN(/N=C/c3cccnc3)CC2)c(C)c1,2.92% (inactive)
4,COc1ccc(/C=C/C(=O)NC(=S)NN2CCCCC2c2cccnc2)cc1 (stereo not drawn),44% (active)
5,C/C(=N\NS(=O)(=O)c1ccc(Br)cc1)c1cccs1,3.39% (inactive)
6,CC(C)N1C(=O)N(c2ccccc2)C(C)(O)CC1(C)C (stereo not drawn),-1.03% (inactive)
7,CC(Sc1nc2ccccc2c(=O)n1Cc1ccco1)C(=O)c1ccccc1 (stereo not drawn),6.17% (inactive)
8,OC(COc1ccc2ccccc2c1)CN1CCOCC1 (stereo not drawn),1.96% (inactive)
9,CCC(C)(C)NC(=O)c1cc([N+](=O)[O-])ccc1N1CCCCC1,0.52% (inactive)
10,Cc1ccc(NC(=O)NC(=O)CSc2nnc(-c3ccc(OC(F)F)cc3)n2N)c(C)c1,0.74% (inactive)
11,CC1(C)C(C=C(Cl)Cl)C1C(=O)N(Cc1ccc(Cl)cc1)C1CCS(=O)(=O)C1 (stereo not drawn),5.56% (inactive)
12,CC(Nc1nc(N2CCCC2)nc2ccccc12)c1ccccc1 (stereo not drawn),54.6% (active)
13,O=C(Nc1ccccc1N1CCN(c2ccccc2)CC1)c1cccc(F)c1,19.2% (active)
14,COc1cc(NC(=O)c2cc([N+](=O)[O-])ccc2Br)ccc1NC(=O)c1ccco1,31.7% (active)
15,CCS(=O)(=O)n1nc(-c2ccccc2)nc1SCc1ccccc1,11.5% (inactive)
16,CCC1(CC)Cc2ccccc2-c2nc3ccccc3c(=O)n21,7.5% (inactive)
17,Cc1ccccc1C(=O)NNC(=O)CN1C(=O)c2ccccc2C1=O,4.26% (inactive)
18,COCCn1c(-c2ccc(OC)c(OC)c2)nc2ccccc21,1.52% (inactive)
19,CCCCCNC(=O)Cc1ccc(OC)cc1,20.3% (active)
20,CCn1nc(C)c(/C=N/NC(=O)Cc2ccc(Cl)cc2)c1C,2.23% (inactive)
21,CCOc1ccc(C(O)Cn2c(=N)n(CCN3CCCCC3)c3ccccc32)cc1 (stereo not drawn),18.8% (active)
22,Cc1cccc2cc(CN(Cc3cccs3)C(c3nnnn3C3CCCC3)C(C)C)c(=O)[nH]c12 (stereo not drawn),11% (inactive)
23,CC1CCCN(CCOCCOc2ccccc2-c2ccccc2)C1 (stereo not drawn),10.5% (inactive)
24,Cc1ccsc1C(=O)N/N=C/c1ccc([N+](=O)[O-])cc1,1.67% (inactive)
25,N#Cc1ccc(C(c2nnnn2CCc2ccccc2)N2CCCCCC2)cc1 (stereo not drawn),17.9% (active)
26,FC(F)Oc1ccccc1NC(=S)Nc1cccc(Cl)c1Cl,0.76% (inactive)
27,CCCCN(CC)C(=S)Nc1ccc2nc3n(c(=O)c2c1)CCCCC3,3.37% (inactive)
28,c1ccc(-c2oc3ncnc(N4CCOCC4)c3c2-c2ccccc2)cc1,4.38% (inactive)
